High-throughput results: PubChem BioAssay, National Center for Advancing Translational Sciences (NCATS)
DT40 TDP1 CPT: DT40-hTDP1 cell growth loss with CPT; chicken DT40 Tdp1-/-;hTDP1 cells + 20 nM CPT, ATP luminescence, 48 h; Potency, µM (titrated, usually from 46.2 µM), for inactives: top-dose activity change, negative = growth inhibition, actives largely listed as inhibitors; hit rate 12% among 420,000; note: nearly all actives have a fitted effect of over 55% in size
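Chicken DT40 Tdp1-/- cells stably complemented with human TDP1 were seeded at 400 cells/well in medium containing 20 nM camptothecin, exposed to pin-transferred compounds, and grown at 37 °C for at least 48 hr. Viability was read as ATP luminescence.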
TDP1 cell noCPT: qHTS for Inhibitors of human tyrosyl-DNA phosphodiesterase 1 (TDP1): qHTS in cells in absence of CPT; DT40 Tdp1-/- hTDP1 cells, no CPT, ATP luminescence, 48 h; Potency, µM (doses to about 46.2 µM), inactives show top-dose activity change, negative = growth inhibition, most hits filed as inhibitors; hit rate 15% among 420,000; note: nearly all actives have a fitted effect of over 55% in size
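Compound effects on proliferation are scored in DT40 Tdp1-/-;hTDP1 cells in the absence of CPT. ATP levels (CellTiter-Glo luminescence) are recorded after a ≥48 hr, 37 °C incubation.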
HT1080-NT tox: kills 2HG-producing HT-1080-NT fibrosarcoma cells; HT-1080-NT fibrosarcoma viability, CellTiter-Glo ATP luminescence, 48 h; Potency, µM (series often up to 46.1 µM), without a hit: top-dose activity, negative = less viability, most hits filed as cytotoxic; hit rate 1.6% among 360,000;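 note: NT is the 2HG producing partner of a matched IDH1 knockdown line; 0% = DMSO-treated cells and -100% = media-only wells without cells; nearly all actives have a fitted effect of over 55% in size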
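Fibrosarcoma NT cells, 750 per well in 5% FBS RPMI, were exposed to compound for 48 hours. Viability: CellTiter-Glo luminescence.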
KB-V1 cytotox: kills drug-selected multidrug resistant KB-V1 cells | AID 1347076 | Potency, µM (doses to about 46.1 µM), usual class: cytotoxic | hit rate 3.4% among 400,000 | KB-V1 MDR cells viability, CellTiter-Glo, 72 h; note: nearly all actives have a fitted effect of over 60% in size
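Cytotoxicity toward P-gp-expressing KB-V1 cells was determined as loss of CellTiter-Glo luminescence after 72 h at 37 degrees C. Compounds were tested in quantitative HTS format across a concentration range, with curves fitted to normalized data.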
HT1080 IDH1KD tx: kills HT-1080 cells with IDH1 knockdown | Potency, µM (top dose mostly 46.1 µM), for the others: at the highest dose activity, negative = toxicity, usual class: cytotoxic | hit rate 2% among 360,000 | HT-1080 IDH1 knockdown viability, ATP luminescence, 48 h | AID 686971;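 note: 0% = DMSO wells and -100% = cell-free medium wells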
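After a 2 h attachment period, IDH1KD HT-1080 cells took pin-transferred compound for 48 h at 37 °C; ATP-based luminescence after 10 min room-temperature reagent incubation reported viability.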
KB-3-1 cytotox: kills parental KB-3-1 adenocarcinoma cells; Potency, µM (series often up to 46.1 µM), hits mostly cytotoxic; hit rate 1.4% among 400,000; KB-3-1 viability, CellTiter-Glo ATP luminescence, 72 h; AID 1347075; note: nearly all actives have a fitted effect of over 60% in size
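Using CellTiter-Glo luminescence, growth of non-resistant KB-3-1 adenocarcinoma cells is assessed 72 h after pin-tool compound addition at 37 °C. Normalized responses across the concentration series yield fitted curves.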
* marks the source's active call; other numbers are inactive results; ! = not confirmed by another sample; [ ] = another dose, or the depositor's remark. A selection: hits, their analogues and other compounds. The true share with any hit is near 19%. Calls come from the whole dose curve; as a rule, active = well fitted curve in the direction sought with a large enough effect; inconclusive = small, poorly fitted or top-dose-only effect, or another doubt; inactive = no such curve, though single readings can be large; an effect the other way counts as inactive or inconclusive. Unless noted, % is set by controls: 0 for no effect and ±100 for the full control effect; potency is the fitted concentration of half-maximal effect.

Screening CCc1ccc(-c2cc(C)no2)cc1S(=O)(=O)N1CCN(c2ccccc2OC)CC1 returned DT40 TDP1 CPT inconclusive, TDP1 cell noCPT inconclusive, HT1080-NT tox -13%, KB-V1 cytotox inconclusive, HT1080 IDH1KD tx -3% and KB-3-1 cytotox inconclusive.
COc1ccc(CCC(=O)Nc2c(C)n(C)n(-c3ccccc3)c2=O)cc1 was read as DT40 TDP1 CPT 0%, TDP1 cell noCPT 5%, HT1080-NT tox -3%, KB-V1 cytotox inactive, HT1080 IDH1KD tx 11% and KB-3-1 cytotox inactive.
For COc1ccc(N=CC2=C(O)CC(c3ccccc3)CC2=O)c(OC)c1 (stereo not given) the results were DT40 TDP1 CPT 18µM*, TDP1 cell noCPT 15µM*, HT1080-NT tox inconclusive, KB-V1 cytotox inconclusive, HT1080 IDH1KD tx inconclusive and KB-3-1 cytotox inconclusive.
Screening Fc1cccc(Cc2c(C3CCCCC3)nc3c4ccccc4ccn23)c1 returned DT40 TDP1 CPT 23µM*, TDP1 cell noCPT 13µM*, HT1080-NT tox 0%, KB-V1 cytotox inconclusive, HT1080 IDH1KD tx -1% and KB-3-1 cytotox inactive.
For O=C(/C(=N/N=C/c1ccc(O)c(O)c1)c1ccccc1)c1ccccc1 the results were DT40 TDP1 CPT 7.3µM*, TDP1 cell noCPT 8.2µM*, HT1080-NT tox inconclusive, KB-V1 cytotox inactive, HT1080 IDH1KD tx inconclusive and KB-3-1 cytotox inactive.
Screening CCc1ccc(CCC(=O)Nc2ncc(Cc3ccccc3Cl)s2)o1 returned DT40 TDP1 CPT 5.2µM*, TDP1 cell noCPT 5.8µM*, HT1080-NT tox 6.5µM*, KB-V1 cytotox inactive, HT1080 IDH1KD tx 4.6µM* and KB-3-1 cytotox inconclusive.
`CCCOP(=O)(c1ccc(N(C)C)cc1)C(Nc1ccccc1)c1ccc(N(C)C)cc1` (stereo not given) gave DT40 TDP1 CPT 8.2µM*, TDP1 cell noCPT 2.3µM*, HT1080-NT tox -1%, KB-V1 cytotox inactive, HT1080 IDH1KD tx -1% and KB-3-1 cytotox inactive.
For CCOC(=O)C1=C(CSc2nc3c(cc2C#N)CN(C)CC3)OC(N)=C(C#N)C1c1ccc(F)cc1 (stereo not given) the results were DT40 TDP1 CPT inconclusive, TDP1 cell noCPT inconclusive, HT1080-NT tox 0%, KB-V1 cytotox inactive, HT1080 IDH1KD tx -7% and KB-3-1 cytotox inactive.
O=C(NNC(=S)NC(=O)c1sc2ccccc2c1Cl)c1ccc(Cl)cc1 was read as DT40 TDP1 CPT 18µM*, TDP1 cell noCPT inconclusive, HT1080-NT tox inconclusive, KB-V1 cytotox inconclusive, HT1080 IDH1KD tx inconclusive and KB-3-1 cytotox inactive.
Screening COc1ccc(/C=N/N2CCOCC2)cc1O returned DT40 TDP1 CPT 12%, TDP1 cell noCPT -1%, HT1080-NT tox 10%, KB-V1 cytotox inactive, HT1080 IDH1KD tx 16% and KB-3-1 cytotox inactive.
`Cc1ccc(S(=O)(=O)N2CCN(S(=O)(=O)c3ccccc3)C2)cc1` gave DT40 TDP1 CPT -29%, TDP1 cell noCPT -5%, HT1080-NT tox 1%, KB-V1 cytotox inconclusive, HT1080 IDH1KD tx -3% and KB-3-1 cytotox inactive.
`Cn1c(=O)c2c(nc(NCc3ccco3)n2Cc2ccc(Cl)cc2Cl)n(C)c1=O` gave DT40 TDP1 CPT 12µM*, TDP1 cell noCPT 10µM*, HT1080-NT tox 9%, KB-V1 cytotox inactive, HT1080 IDH1KD tx 4% and KB-3-1 cytotox inactive.
`CC(=O)N1CCCc2cc(S(=O)(=O)N3CCC(C(=O)NCc4ccccc4Cl)CC3)ccc21` gave DT40 TDP1 CPT inconclusive, TDP1 cell noCPT 23µM*, KB-V1 cytotox inconclusive and KB-3-1 cytotox inactive.
For COc1ccccc1CNC(=O)C1CCN(Cc2nc(-c3cccc(Cl)c3)oc2C)CC1 the results were DT40 TDP1 CPT 21µM*, TDP1 cell noCPT inconclusive, HT1080-NT tox 0%, KB-V1 cytotox inactive, HT1080 IDH1KD tx 15% and KB-3-1 cytotox inconclusive.
For Cc1ccc(C(=O)N2CCN(c3ccccc3)CC2)cc1C the results were DT40 TDP1 CPT -10%, TDP1 cell noCPT -17%, HT1080-NT tox -1%, KB-V1 cytotox inactive, HT1080 IDH1KD tx 2% and KB-3-1 cytotox inactive.
Cc1nn(-c2ccccc2)c2sc(C(=O)N(CC(=O)NC3CCCC3)Cc3ccco3)cc12 was read as DT40 TDP1 CPT inconclusive, TDP1 cell noCPT 16µM*, HT1080-NT tox inconclusive, KB-V1 cytotox inconclusive, HT1080 IDH1KD tx inconclusive and KB-3-1 cytotox inconclusive.
For CCSc1nnc(NC(=O)NC(CC)(C(F)(F)F)C(F)(F)F)s1 the results were DT40 TDP1 CPT inconclusive, TDP1 cell noCPT 15µM*, HT1080-NT tox 18µM*, KB-V1 cytotox inactive, HT1080 IDH1KD tx inconclusive and KB-3-1 cytotox inconclusive.
For CCOC(=O)c1cnc2ccc(C)cc2c1Nc1ccc(N(CC)CC)cc1 the results were DT40 TDP1 CPT 12µM*, TDP1 cell noCPT 6.5µM*, KB-V1 cytotox inactive and KB-3-1 cytotox inactive.
`CCN(Cc1ccccc1)S(=O)(=O)c1cc(Br)cc2c1N(C(=O)C1CC1)CC2` gave DT40 TDP1 CPT 10µM*, TDP1 cell noCPT 8.2µM*, KB-V1 cytotox inactive and KB-3-1 cytotox inactive.
Cc1cccc(CNC(=O)c2cnn(-c3nccc(-c4ccccc4C(F)(F)F)n3)c2C)n1 was read as DT40 TDP1 CPT 9%[9.04 µM] and TDP1 cell noCPT inconclusive.
COc1ccc(C(=O)NCCNC(=O)c2ccccn2)cc1 was read as DT40 TDP1 CPT -1%, TDP1 cell noCPT -8%, HT1080-NT tox 25%, KB-V1 cytotox inactive, HT1080 IDH1KD tx -2% and KB-3-1 cytotox inactive.
Screening CCC(C)(C)NC(=O)C1CCN(S(=O)(=O)c2ccc3c(c2)CCCN3C(C)=O)CC1 returned DT40 TDP1 CPT 3%, TDP1 cell noCPT 0%, KB-V1 cytotox inactive and KB-3-1 cytotox inactive.
For CCCS(=O)(=O)N1CCCC(C(=O)Oc2ccc(OC)cc2)C1 (stereo not given) the results were DT40 TDP1 CPT -7%, TDP1 cell noCPT -27%, HT1080-NT tox -5%, KB-V1 cytotox inactive, HT1080 IDH1KD tx -3% and KB-3-1 cytotox inactive.
`CCOC(=O)Nc1ccc(NCc2ccc(F)cc2)nc1N` gave DT40 TDP1 CPT inconclusive, TDP1 cell noCPT 16µM*!, HT1080-NT tox inconclusive, KB-V1 cytotox inactive, HT1080 IDH1KD tx inconclusive and KB-3-1 cytotox inactive.
For COCCNC(=O)C1CCN(C(=O)c2cc3sccc3n2Cc2ccc(Cl)cc2)CC1 the results were DT40 TDP1 CPT 5.2µM* and TDP1 cell noCPT 2.6µM*.
